Source: the supplement of paper PMC10127200
Where a name gives a salt, the structure may show the parent alone.

Experiments:
Experiment in all cases: Euclidean distance of Cell Painting phenotypic profile (signed KS, 77 features) to DMSO centroid (dimensionless distance); 5 or 10 uM (library dependent); higher = stronger phenotypic change vs DMSO (phenoactivity)
Details in all cases: 48 h
786-O = system: 786-O
Method in brief: (§1)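 Five cancer lines and a healthy fibroblast line received library compounds at 10 or 5 uM (library-dependent, 0.1% DMSO final) for 48 h. Stained cells were imaged confocally at 20X (9 fields/well). Harmony extracted 77 features, each scored as a signed Kolmogorov-Smirnov statistic against same-plate vehicle wells. Profiles were plate-position corrected, correlation-weighted and replicate-averaged at the top dose. Phenoactivity is the Euclidean distance from each profile to the median vehicle profile.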

A549 = system: A549
Method in brief: as §1

DU145 = system: DU145
Method in brief: as §1

FB = system: FB
Method in brief: as §1

HEPG2 = system: HEPG2
Method in brief: as §1

OVCAR4 = system: OVCAR4
Method in brief: as §1

| Compound | Euclidean distance (786-O) | Euclidean distance (A549) | Euclidean distance (DU145) | Euclidean distance (FB) | Euclidean distance (HEPG2) | Euclidean distance (OVCAR4) |
| --- | --- | --- | --- | --- | --- | --- |
| CCN(CC)C(=O)N1CCN(C)CC1 [Diethylcarbamazine citrate] | 0.755 | 0.674 | 0.703 | 0.826 | 0.536 | 1.14 |
| CCC(c1ccccc1)c1c(O)c2ccccc2oc1=O (stereo not given) [Phenprocoumon] | 0.851 | 1.11 | 0.728 | 1.04 | 0.975 | 0.957 |
| O=C(c1ccc(F)cc1)N1CCC[C@H](c2nc(-c3ccc(F)cc3)no2)C1 | 1.35 | 0.726 | 0.856 | 1.17 | 0.656 | 0.832 |
| CC(C)(C)c1cc(/C=C(\C#N)C(N)=S)cc(C(C)(C)C)c1O [Tyrphostin AG 879] | 1.54 | 1.46 | 0.926 | 0.967 | 0.81 | 1.01 |
| CCOc1ccc(C[C@H]2NC(=O)CCSSC[C@@H](C(=O)N3CCC[C@H]3C(=O)N[C@@H](CCCN)C(=O)NCC(N)=O)NC(=O)[C@H](CC(N)=O)NC(=O)[C@H]([C@@H](C)O)NC(=O)[C@H]([C@@H](C)CC)NC2=O)cc1 [Atosiban Acetate] | 1.21 | 1.46 | 1.05 | 1.59 | 1.37 | 1.9 |
| C=C(C)[C@@H]1CC[C@]2(C(=O)O)CC[C@]3(C)[C@H](CC[C@@H]4[C@@]5(C)CC[C@H](O)C(C)(C)[C@@H]5CC[C@]43C)[C@@H]12 [Betulinic acid] | 1 | 0.893 | 0.693 | 0.844 | 0.744 | 0.866 |
| CC(=O)NS(=O)(=O)c1ccc(N)cc1 [Sulfacetamide sodium salt hydrate] | 1.2 | 0.692 | 0.872 | 1.61 | 0.38 | 1.53 |
| CCCCCCCCCCCCCCCCOP(=O)([O-])OCC[N+](C)(C)C [Miltefosine] | 1.74 | 1.27 | 1.17 | 1.39 | 1.15 | 1.63 |
| CC1OC2(CS1)CN1CCC2CC1 (stereo not given) [Cevimeline] | 1.52 | 1.3 | 0.896 | 1.55 | 0.72 | 1.48 |
| CC(C)CCCC(C)N (stereo not given) [Octodrine (2-Amino-6-methylheptan)] | 1.17 | 0.649 | 0.851 | 1.24 | 1.34 | 1.4 |
| Cc1cccc(-c2[nH]c(C(C)(C)C)nc2-c2ccc3nccnc3c2)n1 | 1.56 | 1.18 | 0.741 | 0.884 | 1.48 | 0.948 |
| Nc1nc2c(ncn2COCCO)c(=O)[nH]1 [Aciclovir] | 1.1 | 1.17 | 1.08 | 1.32 | 1.25 | 1.37 |
| COc1cc(N2CCC(N)CC2)ccc1Nc1ncc(Cl)c(-c2c[nH]c3ccccc23)n1 | 2.97 | 3.34 | 2.4 | 4.05 | 2.56 | 2.07 |
| OC[C@H]1O[C@@H](Oc2ccc(O)cc2)[C@H](O)[C@@H](O)[C@@H]1O [Arbutin] | 1.12 | 0.916 | 2.06 | 0.914 | 0.919 | 1.73 |
| OC[C@H]1O[C@@H](Oc2cc(O)cc(/C=C/c3ccc(O)cc3)c2)[C@H](O)[C@@H](O)[C@@H]1O [Polydatin] | 1.21 | 2.03 | 1.22 | 0.978 | 0.886 | 1.3 |
| COc1cc(OC)c(NC(=O)Nc2cc(C)on2)cc1Cl | 0.922 | 0.813 | 1.16 | 0.91 | 0.834 | 1.52 |
| O=C(Nc1c(Cl)cncc1Cl)c1ccc(OC(F)F)c(OCC2CC2)c1 [Roflumilast] | 1.07 | 1.27 | 0.92 | 0.952 | 0.815 | 1.12 |
| Nc1ccc(C(=O)O)c(O)c1 [4-Aminosalicylic acid] | 0.634 | 0.798 | 2.33 | 0.835 | 0.517 | 0.799 |
| CCCCC(O)c1ccccc1 (stereo not given) [Fenipentol] | 1.46 | 1.44 | 1.43 | 0.766 | 0.912 | 1.68 |
| C1CNCCN1 [Piperazine] | 1.04 | 1.08 | 0.846 | 1.09 | 0.402 | 1.67 |
| Nc1ncc2ncn(CC3(OCP(=O)(O)O)CC3)c2n1 [Besifovir] | 1.03 | 0.329 | 1.01 | 1.2 | 0.716 | 0.915 |
| O=C1c2cccc(O)c2C(=O)c2c(O)cc(CO)cc21 [Aloe-emodin] | 1.1 | 1.14 | 1.2 | 1.05 | 1.08 | 1.41 |
| O=C(Cc1cccc(OC(F)(F)F)c1)Nc1ccc(CCCCc2nnc(NC(=O)Cc3ccccn3)s2)nn1 | 2.27 | 2.41 | 1.99 | 3.38 | 2.75 | 2.28 |
| FC(F)(c1ccc2ncccc2c1)c1nnc2ccc(-c3ccncc3)nn12 | 1.6 | 0.84 | 2.54 | 0.717 | 1.24 | 1.2 |
| COc1cccc2c1C(=O)c1c(O)c3c(c(O)c1C2=O)C[C@@](O)(C(=O)CO)C[C@@H]3O[C@H]1C[C@H](N)[C@H](O[C@@H]2CCCCO2)[C@H](C)O1 [Pirarubicin] | 3.6 | 4.43 | 3.47 | 4.28 | 4.37 | 4.83 |
